D1 PAM: enhances dopamine response at the human D1 receptor; P21728; HEK293 TREx D1 cells, calcium flux, dopamine EC20 potentiation; potentiation, % at 10 µM; hit rate 0.036% among 360,000; AID 504651; in the data active = potentiation above about 30%; note: 0% is about no effect
TRHR agonist: TRH receptor (human) agonism; AID 493084; hit rate 0.18% among 360,000; activation, % at 2 µM; TRHR cells, calcium flux fluo-8, FDSS agonist mode; note: 0% is about no effect
Target sequence (P34981 whole entry, looked up): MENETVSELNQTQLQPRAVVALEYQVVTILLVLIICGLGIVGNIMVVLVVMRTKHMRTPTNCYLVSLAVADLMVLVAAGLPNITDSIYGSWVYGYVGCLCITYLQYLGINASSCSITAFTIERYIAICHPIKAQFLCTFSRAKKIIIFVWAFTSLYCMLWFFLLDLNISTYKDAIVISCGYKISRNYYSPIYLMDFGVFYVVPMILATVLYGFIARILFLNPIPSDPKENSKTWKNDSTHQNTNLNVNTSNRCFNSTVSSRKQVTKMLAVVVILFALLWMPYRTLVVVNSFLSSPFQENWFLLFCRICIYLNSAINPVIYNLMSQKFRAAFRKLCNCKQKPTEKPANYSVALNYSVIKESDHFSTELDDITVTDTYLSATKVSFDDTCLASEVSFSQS
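Fluo-8-loaded TRHR cells; 10 s baseline, compound added, kinetic Ca2+ fluorescence read 1/s, agonist mode.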
D1 antagonist: blocks dopamine activation of the human D1 receptor; HEK293 TREx D1 cells, calcium flux, dopamine EC80; hits give low values; activity change, negative = inhibition, % at 10 µM; hit rate 3.2% among 360,000; P21728; in the data active = activity change below about -30%; note: % is set by controls: 0 for no effect and ±100 for the full control effect
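Tetracycline-induced HEK293 Trex D1 cells, force-coupled to calcium, dye-loaded; compounds added and read 180 s, then EC80 dopamine added and calcium flux tracked kinetically another 180 s.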
D1 ag: activates the human D1 dopamine receptor; P21728; HEK293 T-REx D1 cells, calcium flux, agonist mode; activation, % at 2 µM; hit rate 1% among 360,000; AID 504660; note: 0% is about no effect
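Agonism was scored from calcium flux recorded over 180 s (1 read/s) after pintool compound addition, following a 10-cycle baseline. Cells were inducible force-coupled HEK293 TREx D1, plated overnight at 30 C and loaded with no-wash calcium dye.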
TRHR enhancer: TRH receptor (human) allosteric enhancement; TRHR cells, fluo-8 calcium fluorescence, EC20 TRH enhancement; P34981; enhancement, % at 2 µM; hit rate 0.66% among 360,000; in the data active = enhancement above about 30%; note: 0% is about no effect
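TRHR-expressing cells loaded with fluo-8 calcium dye were read kinetically (ex 480/em 530) during compound addition, then stimulated with an EC20 of TRH (10 nM final). Enhancement of the Gq-mediated intracellular calcium response was scored.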
Numbers without * were called inactive; / = not tested or not shown. Hits are enriched below; roughly 4.6% of the tested compounds scored in any of these assays. Cut-off read from the data, not from the text of the source, unless noted: active = activation above about 30%; inactive = the rest.

SMILES	D1 PAM	TRHR agonist	D1 antagonist	D1 ag	TRHR enhancer
Cc1ccc(S(=O)(=O)Nc2cc(-c3ccccc3)nn2C)cc1	-2	0	9	1	1
O=C(O)Cc1sc(Nc2ccc(F)cc2)nc1-c1cccs1	-6	2	7	3	-4
COc1ccc(/C=C/C(=O)OCC(=O)Nc2cc(S(=O)(=O)N(C)C)ccc2Cl)cc1	-11	0	-34*	8	-2
NS(=O)(=O)c1ccc(CNC(=O)c2cc(=O)[nH]c3ccccc23)cc1	-2	0	20	2	-1
CC1CCN(C(=O)Cn2c(-c3cccs3)cc3cc(Cl)ccc32)CC1	0	0	-13	1	-1
CCOc1ccc(S(=O)(=O)Nc2cccc(C(=O)NCC(c3ccccc3)N(C)C)c2)cc1 (stereo unspecified)	2	4	8	35*	-3
CC(C)(C)NC(=O)CCN(/N=C/c1ccccc1)C1=NS(=O)(=O)c2ccccc21	16	-1	-4	2	-2
Cc1nc(=O)c(-c2ccccc2)c(C)n1CCO	-4	0	-37*	1	-1
COc1ccc(-c2nnc3sc(CN4C(=O)c5ccccc5C4=O)nn23)cc1	2	0	-5	4	36*
Cc1ccc(CS(=O)Cc2ccc(C(=O)NCc3ccccc3Cl)o2)cc1 (stereo unspecified)	8	0	10	-1	-3
COc1ccccc1N=Nc1c(O)[nH]c2ccc(Br)cc12	-5	4	-60*	4	2
Cc1cc(C)c(C)c(S(=O)(=O)Nc2cccc(-n3cnnn3)c2)c1C	-5	0	-33*	7	6
CC(C)(C)C(=O)N1CCN(c2nc3ccc(Cl)cc3s2)CC1	-3	0	-43*	3	1
O=C(NCCc1ccccc1)C(=O)NCC1OCCN1S(=O)(=O)c1ccc(Br)cc1 (stereo unspecified)	15	1	-4	3	2
CCN(CC)S(=O)(=O)c1ccc2oc(SCc3ccc(F)cc3)nc2c1	-8	-2	-36*	29	-1
COc1ccccc1NC(=O)C(=O)/C=C(\O)c1ccccc1	-3	1	8	2	2
CC1=CC(C)(C)Nc2ccc(Cc3ccc4c(c3)C(C)=CC(C)(C)N4)cc21	7	0	70	3	38*
COCC(C)N1CCC(Oc2cccc(C(=O)NCCc3ccccc3)c2)CC1 (stereo unspecified)	-12	1	-39*	13	9
COc1ccc(OC)c(CCNC(=O)CCn2c(=O)c3cccn3c3ccc(F)cc32)c1	3	2	-6	-1	-5
COc1ccc(S(=O)(=O)N2CCOCC2)cc1NC(=O)c1cc(C)oc1C	/	1	-3	1	-2
O=C(Cn1cc([N+](=O)[O-])ccc1=O)N1CCCc2ccccc21	-8	0	3	3	2
COC(=O)CN1C(=S)N(c2ccc(F)cc2)C(=O)C1CC(=O)Nc1ccc(F)cc1 (stereo unspecified)	-2	2	-51*	1	0
Cc1c(NC(=O)c2sc3c([N+](=O)[O-])cccc3c2Cl)cccc1-c1nc2ccccc2o1	0	4	2	0	-2
O=C(Nc1ccc(F)cc1)C1CCN(S(=O)(=O)c2cccs2)CC1	-1	-1	-40*	13	-6
CCOC(=O)c1c(C)[nH]c(C)c1S(=O)(=O)NCC(=O)Nc1ccc(CC)cc1	-6	0	-35*	6	11
SMILES	D1 PAM	TRHR agonist	D1 antagonist	D1 ag	TRHR enhancer
Cc1cc(C(=O)N2CCCC(N3CCN(c4cccc(Cl)c4)CC3)C2)n(C)n1 (stereo unspecified)	-4	0	15	6	0
COc1ccc(-n2c(SCC(=O)NCc3ccco3)nc3sc4c(c3c2=O)CCN(C)C4)cc1	3	0	-16	2	-5
CN(Cc1ccccc1)c1nc2c(S(=O)(=O)c3cccc(Cl)c3)nnn2c2ccsc12	-3	0	-32*	2	7
COc1ccc(C2=NS(=O)(=O)N(C)C(C(=O)Nc3ccc(OC(F)(F)F)cc3)=C2)cc1	-2	1	-37*	4	0
CCOc1ccccc1NC(=O)c1sc2nc3c(cc2c1N)CN(Cc1ccccc1)CC3	-4	8	16	55*	5
COc1cccc(CNC(=O)c2ccc(CS(=O)(=O)Cc3ccc(C)cc3)o2)c1	-2	0	-43*	14	-6
COCCNc1ccc(N2C(=O)CCCC2=O)cc1[N+](=O)[O-]	-3	0	-47*	1	-4
Cc1ccc(CNC(C)c2ccccc2)s1 (stereo unspecified)	-4	-1	7	-1	-4
Cc1ccc(CNC(=O)c2ccc(N3CCc4ccccc43)c([N+](=O)[O-])c2)cc1	-2	0	-10	1	-7
Cc1cccc(N2CCN(S(=O)(=O)c3ccc4c(c3)C(C(C)C)C(=O)N4)CC2)c1C (stereo unspecified)	0	-1	-37*	6	2
CCCCn1c(CNC(=O)c2ccc(OC)cc2)nnc1SCC(=O)Nc1ccccc1	-6	0	-69*	1	-1
CCCc1cc(=O)[nH]c(Nc2cc(Cl)cc(Cl)c2)n1	-3	1	-24	25	-1
COc1ccc(C(=O)/C(=C\c2ccco2)N2C=CC=CC2=C(C#N)C#N)cc1	-8	0	-41*	9	-7
NC1=NC(=O)/C(=C/c2ccc(OCC(=O)O)cc2)S1	0	0	-3	4	-3
COc1ccc(NS(=O)(=O)c2ccc(NC(=O)C3CCCO3)cc2)cc1 (stereo unspecified)	1	1	0	14	-5
O=C(O)CN1C(=O)/C(=C/c2ccc(-c3cccc(Cl)c3)o2)SC1=S	10	2	13	5	32*
O=C(Nc1ncccn1)C1c2ccccc2Oc2ccccc21	5	1	8	4	-1
CCN(CC)CC(O)Cn1c2ccccc2c2ccccc21 (stereo unspecified)	-1	0	-15	6	3
CC1CN(C)C(C)C/C1=N/Oc1ccccc1[N+](=O)[O-] (stereo unspecified)	-5	0	-20	4	-2
COc1ccccc1CN1CCC(CNS(=O)(=O)c2cc(-c3cc(C)no3)ccc2C)CC1	-7	2	-10	40*	3
CCc1ccccc1NC(=O)COCc1cc(-c2ccco2)on1	3	0	19	-1	9
CCOC(=O)Cc1ccc(NC(=O)N2CCOc3ccc(C)cc32)cc1	-2	0	-28	1	1
CCc1ccc(C(=O)COC(=O)C(Cc2ccccc2)NC(=O)C2CCC(C)CC2)cc1 (stereo unspecified)	-6	2	-31*	6	4
Cc1ccc(C)c(NC(=O)CC2NCCNC2=O)c1 (stereo unspecified)	-3	2	3	-1	-3
Nc1c(-c2ccc(Cl)cc2)nnn1-c1ccccc1	-7	0	-50*	-1	-2
COc1cccc(C(=O)Nc2c3c(nn2-c2ccc(Cl)cc2)CS(=O)(=O)C3)c1	0	-1	-33*	-3	4

Screening results deposited in PubChem BioAssay by National Center for Advancing Translational Sciences (NCATS).
